# Test results: the supplement of paper PMC6555819
# Columns and labels:
# Experiment in all cases: PBM binding z-score (relative to random genomic background probes); higher = stronger binding; sequences stand for … in GC…GCGATTGACAGCGTAGAATGAAGG
# [1] = system: FXR:RXRa (NR concentration 270 nM, RXRa partner concentration 90 nM)
# How it was run: (§1)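 Custom Agilent 4×180K protein-binding microarrays carried double-stranded probes, each with a 34-nt variable region. These regions held direct-repeat seeds, single-nucleotide variants, half-site ablations and random human genomic background sequences. Ligand-free nuclear receptor dimers were incubated on the arrays for 1 h, antibodies against each partner (one per run) detected binding, and scanned fluorescence was regression-normalized. Binding z-scores take the random background probes as reference.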
# [2] = system: LXRa:RXRa (NR concentration 270 nM, RXRa partner concentration 90 nM)
# How it was run: as §1
# [3] = system: LXRa homodimer (NR concentration 270 nM)
# How it was run: as §1
# [4] = system: LXRb:RXRa (NR concentration 270 nM, RXRa partner concentration 90 nM)
# How it was run: as §1
# [5] = system: LXRb homodimer (NR concentration 270 nM)
# How it was run: as §1
# [6] = system: PPARa:RXRa (NR concentration 270 nM, RXRa partner concentration 90 nM)
# How it was run: as §1
# [7] = system: PPARg:RXRa (NR concentration 180 nM, RXRa partner concentration 90 nM)
# How it was run: as §1
# [8] = system: PPARg:RXRa 270nM:90nM, anti-RXR (NR concentration 270 nM, RXRa partner concentration 90 nM)
# How it was run: as §1
# [9] = system: PPARg:RXRa 30nM:10nM, anti-RXR (NR concentration 30 nM, RXRa partner concentration 10 nM)
# How it was run: as §1
# [10] = system: PPARg:RXRa 90nM:30nM, anti-RXR (NR concentration 90 nM, RXRa partner concentration 30 nM)
# How it was run: as §1
# [11] = system: PPARg:RXRa DBDmut IVT, anti-RXR (DBD mutation: RXRa K156A/R161A, NR concentration 270 nM, RXRa partner concentration 90 nM)
# How it was run: as §1
# [12] = system: PPARg:RXRa IVT, anti-PPARg (NR concentration 270 nM, RXRa partner concentration 90 nM)
# How it was run: as §1
# [13] = system: PPARg DBDmut:RXRa IVT, anti-PPARg (DBD mutation: PPARg1 K132A/R137A, NR concentration 270 nM, RXRa partner concentration 90 nM)
# How it was run: as §1
# [14] = system: PPARg DBDmut IVT, anti-PPARg (DBD mutation: PPARg1 K132A/R137A, NR concentration 270 nM)
# How it was run: as §1
# [15] = system: PPARg homodimer (NR concentration 180 nM)
# How it was run: as §1
# [16] = system: PXR:RXRa (NR concentration 270 nM, RXRa partner concentration 90 nM)
# How it was run: as §1
# [17] = system: PXR homodimer (NR concentration 270 nM)
# How it was run: as §1
# [18] = system: RARa:RXR (NR concentration 270 nM, RXRa partner concentration 90 nM)
# How it was run: as §1
# [19] = system: RARa homodimer (NR concentration 270 nM)
# How it was run: as §1
# [20] = system: RARb:RXRa (NR concentration 270 nM, RXRa partner concentration 90 nM)
# How it was run: as §1
Sequence,PBM binding z-score [1],PBM binding z-score [2],PBM binding z-score [3],PBM binding z-score [4],PBM binding z-score [5],PBM binding z-score [6],PBM binding z-score [7],PBM binding z-score [8],PBM binding z-score [9],PBM binding z-score [10],PBM binding z-score [11],PBM binding z-score [12],PBM binding z-score [13],PBM binding z-score [14],PBM binding z-score [15],PBM binding z-score [16],PBM binding z-score [17],PBM binding z-score [18],PBM binding z-score [19],PBM binding z-score [20]
ACTATTAGATGAGACGAGGGCAACCGATAGGTTG,0.455,0.107,0.389,0.0232,0.456,0.35,1.04,0.132,0.496,0.603,0.41,0.591,1.15,1.11,1.13,0.465,0.757,0.634,1.38,0.915
ACTCGGAGGACAAGGGTCAGAGCTACGCCAGTGA,2,1.9,-0.11,1.6,-0.535,3.37,4.49,4.83,2.75,4.25,0.222,1.88,-0.0175,0.0941,1.36,1.93,-0.342,2.63,0.214,3.29
CCTACTGGGCCAAAAGTCATTGATTCCAATGCTC,-0.29,0.0265,-0.0792,0.111,-0.713,3.54,7.06,7.89,8.84,9.3,4.9,4.42,-0.0689,-0.159,0.216,-0.153,-0.589,0.273,0.25,0.447
TGAATGAGGTTAAAGATCAGTGAACGTGGCGTCG,3.15,2.41,-0.442,1.55,-0.0397,4.69,5.57,6.1,4.77,6.78,2.37,3.44,0.722,0.242,1.24,2.01,0.152,3.08,-0.0565,2.09
GATACAGGGTCAAGGCAAGAGTACGCGTATTGAT,6.93,4.47,0.251,3.95,0.189,6.03,6.09,5.4,2.18,4.16,2.89,4.14,1.59,0.74,2.69,3.78,0.428,4.61,1.12,4.62
TCATATAGGTAAAGGTGAAAGTCGAACGATATGA,0.768,1.27,-0.00869,1.05,-0.112,3.41,4.01,4.55,4.42,4.75,3.76,4.23,1.81,1.2,1.04,1.13,-0.047,1.71,0.402,2.1
GCGACTGTGGCATCAGCAGGTTACCATAACTTAA,-0.475,-0.391,-0.237,-0.0453,-0.969,0.0749,0.0982,-0.457,-0.399,-0.487,0.287,0.27,-0.703,-1.08,-0.566,-0.281,-0.227,0.0331,-0.798,0.00959
TCTTGTAGATCAAAGGTTAAGATAGCCGAAGCCT,1.76,2.11,0.243,2.23,0.104,4.83,8.74,8.06,8.48,9.71,2.14,4.36,0.743,0.848,2.49,2.29,-0.253,3.37,0.787,1.98
CCTACTGGGCCATCACGTCATTGATATCAACGTT,-0.11,-0.114,-0.158,0.0401,-0.225,0.509,0.963,1.09,0.356,0.648,4.36,3.56,0.399,0.151,0.3,-0.248,0.0325,0.0611,-0.31,0.25
TCTAGTTGGTCAGAGGTCACACACTCGAAATGCG,4.94,4.85,3.21,4.9,1.13,5.55,9.31,8.56,7.99,9.17,2.47,4.96,1.28,0.861,4.45,5.4,1.74,5.99,1.84,4.49
